Screening data: PubChem BioAssay, National Center for Advancing Translational Sciences (NCATS)
DT40 TDP1 CPT – growth inhibition of DT40 Tdp1-/-;hTDP1 cells with camptothecin (screen for TDP1 inhibitors); chicken DT40 Tdp1-/-;hTDP1 cells + 20 nM CPT, ATP luminescence, 48 h; AID 686979; 12% of 420,000 active; Potency, µM (titrated, usually from 46.2 µM), hits mostly inhibitors; also: nearly all actives have a fitted effect of over 55% in size
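Cell growth measured by CellTiter-Glo luminescence after a minimum 48 h, 37 C compound exposure with 20 nM CPT in Tdp1-knockout DT40 cells stably expressing hTDP1, seeded 400/well; qHTS titration format.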
HT1080-NT tox – kills 2HG-producing HT-1080-NT fibrosarcoma cells | HT-1080-NT fibrosarcoma viability, CellTiter-Glo ATP luminescence, 48 h | Potency, µM (series often up to 46.1 µM), hits mostly cytotoxic | 1.6% of 360,000 active | AID 686970;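 also: NT is the 2HG producing partner of a matched IDH1 knockdown line; nearly all actives have a fitted effect of over 55% in size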
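Fibrosarcoma NT cells, 750 per well in 5% FBS RPMI, were exposed to compound for 48 hours. Viability: CellTiter-Glo luminescence.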
KB-3-1 cytotox – KB-3-1 parental cell cytotoxicity; Potency, µM (titrated, usually from 46.1 µM), actives largely listed as cytotoxic; KB-3-1 viability, CellTiter-Glo ATP luminescence, 72 h; 1.4% of 400,000 active; AID 1347075; also: nearly all actives have a fitted effect of over 60% in size
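KB-3-1 parental drug-naive adenocarcinoma cells in DMEM/10% FBS, incubated 72 h at 37 C with pin-transferred compounds across a concentration series. Viability by CellTiter-Glo luminescence; concentration-response curves fitted after normalization.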
TDP1 cell noCPT – qHTS for Inhibitors of human tyrosyl-DNA phosphodiesterase 1 (TDP1): qHTS in cells in absence of CPT | AID 686978, 2013 | Potency, µM (doses to about 46.2 µM), hits mostly inhibitors | 15% of 420,000 active | DT40 Tdp1-/- hTDP1 cells, no CPT, ATP luminescence, 48 h; also: nearly all actives have a fitted effect of over 55% in size
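Chicken DT40 Tdp1-/- cells stably complemented with human TDP1 were seeded at 400 cells/well with DMSO in place of 20 nM camptothecin. After compound pinning, cells grew at least 48 hr at 37 °C; viability read by CellTiter-Glo luminescence.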
KB-V1 MDR tox – kills drug-selected multidrug resistant KB-V1 cells | KB-V1 MDR cells viability, CellTiter-Glo, 72 h | Potency, µM (doses to about 46.1 µM), most hits filed as cytotoxic | 3.4% of 400,000 active; also: nearly all actives have a fitted effect of over 60% in size
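Drug-selected KB-V1 cells, grown in DMEM lacking phenol red with 10% FBS, receive compound titrations; after three days at 37 degrees C, surviving cell ATP is quantified by CellTiter-Glo luminescence and responses normalized and curve-fitted.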
HT1080 IDH1KD tx – toxicity to HT-1080 IDH1 knockdown cells (counter line); HT-1080 IDH1 knockdown viability, ATP luminescence, 48 h; Potency, µM (highest dose often 46.1 µM), most hits filed as cytotoxic; 2% of 360,000 active
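HT-1080-IDH1KD cells (IDH1 knocked down), 750/well in RPMI with 5% FBS, treated with compound 48 h at 37 degrees C. Viability by CellTiter-Glo luminescence, normalised to DMSO and no-cell wells; concentration-response curves classed.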
Hits are given with their value; - = inactive; ? = inconclusive; . = no result shown; [ ] = remark or other dose. The list is not random: actives were taken first. Their share in the collection is about 19%. Calls follow the shape of the dose curve; as a rule, active = well fitted curve in the direction sought with a large enough effect; inconclusive = small, poorly fitted or top-dose-only effect, or another doubt; inactive = no such curve, though single readings can be large; an effect the other way counts as inactive or inconclusive.

SMILES	DT40 TDP1 CPT	HT1080-NT tox	KB-3-1 cytotox	TDP1 cell noCPT	KB-V1 MDR tox	HT1080 IDH1KD tx
O=C(NCc1ccco1)c1nc2c(nnn2Cc2ccccc2Cl)c(=O)[nH]1	?	18µM	?	?	-	?
O=C(O)CSc1nc2ccccc2c(=O)[nH]1	-	-	-	-	-	-
COC(=O)c1ccccc1NC(=O)C1CC=CCC1C(=O)O (centres undefined)	-	-	-	?	-	-
CC(=O)N(c1ccc2ccccc2c1)C1SC(=O)N(c2cccc(C)c2)C1=O (centres undefined)	-	-	.	-	.	-
CC1(C)Cc2c(sc3c2C2=NCCN2C=N3)CS1	-	-	-	16.4µM	-	-
Cc1cccc(OCC(=O)N(Cc2nnc(-c3ccccc3Cl)o2)C2CC2)c1	16.4µM	-[9.24 µM]	-	?	-	-
c1cncc(CNc2nc(-c3ccoc3)nc3ccccc23)c1	?	.	.	20.6µM	.	.
CCOC(=O)/C=C/C(=O)Nc1cc(S(=O)(=O)Nc2ccc(OC)cc2)ccc1N1CCOCC1	5.8µM	-	-	5.17µM	-	-
O=C(CSc1ccc(-c2cccs2)nn1)N1CCCCCC1	?	-	-	23.1µM	-	-
CC(C)(C)C(=O)Nc1nnc(SCC(=O)NC2CC2)s1	-	-	-	-	-	-
O=C(Cc1ccc(Cl)cc1)NCC(=O)N1CCC2(CC1)NCCc1[nH]cnc12	-	-	-	-	-	-
CNc1ncnc2c1ncn2[C@H]1CN(Cc2ccc(-c3ccccc3)cc2)C[C@@H](CO)O1	?	-	-	23.1µM	-	-
CCc1ccc(OCC(=O)N(Cc2ccco2)Cc2ccccc2Cl)cc1	?	.	.	13µM	.	.
OCCCn1c(C2CCCN2c2nc(-c3ccc(F)cc3)cs2)nc2cc(Cl)c(Cl)cc21 (centres undefined)	?	-	-	16µM	-	-
COc1ccc(C(O)c2ncc(-c3ccc4ccccc4c3)[nH]2)cc1F (centres undefined)	?	-	-	?	-	-
O=C(c1ccc(N2CCCCC2)c([N+](=O)[O-])c1)N1CCOCC1	-	-	-	-	?	-
Cc1c(Cl)cccc1NC(=O)Cn1nnc(-c2nc(-c3ccccc3)no2)c1N	-	.	.	-	.	.
O=C(O)c1ccc(S(=O)(=O)N(Cl)Cl)cc1	-	.	.	-	.	.
CCCC(=O)N(CCN(C(=O)CCC)c1ccccc1)c1ccccc1	11.6µM	-	-	20.6µM	10.3µM	-
O=C(Nc1ccc(Cl)c(S(=O)(=O)N2CCOCC2)c1)c1ccc(Cl)nc1	?	-	?	18.4µM	?	-
CC(=O)Nc1ccc(S(=O)(=O)Nc2nc3ccccc3nc2N2CCCCCC2)cc1	-	-	-	-	-	-
CCOC(=O)c1[nH]c(C)c(/C(O)=C2\C(=O)C(=O)N(CCN3CCOCC3)C2c2cccs2)c1C (centres undefined)	-	?	20µM	-	?	?
CCCC(=O)Nc1cc(OC)c(NC(=S)Nc2ccc(CC)cc2)cc1OC	-	-	-	16µM	-	-
O=C(CSc1nc2cc(Cl)ccc2s1)N1CCCc2ccccc21	?	-	-	14µM	?	-
O=C(C[n+]1cccc(Br)c1)c1ccc2ccccc2c1	-	.	?	-	?	.
SMILES	DT40 TDP1 CPT	HT1080-NT tox	KB-3-1 cytotox	TDP1 cell noCPT	KB-V1 MDR tox	HT1080 IDH1KD tx
O=C(C1CCCN1S(=O)(=O)c1ccc(Cl)c(Cl)c1)N1CCCCC1 (centres undefined)	18.4µM	-	-	16.4µM	-	-
O=S(=O)(c1cccc(C(F)(F)F)c1)N1CCCC1c1cccnc1 (centres undefined)	-	-	-	?	?	-
Cc1ccc(C)c(OCC(=O)Nc2ccccc2C(=O)N2CCN(C)CC2)c1	-	-	-	-	-	-
COc1ccc2c(=O)c(-c3ccccc3C)c(C)oc2c1	?	-	-	13µM	-	-
CC1(C)C[C@H](O)[C@]2(CO)[C@H](O)C[C@]3(C)C(=CCC4[C@@]5(C)CC[C@H](O)C(C)(C)C5CC[C@]43C)[C@@H]2C1 (some centres undefined)	?	21µM	?	23µM	?	?
CCC1=Nc2cc(C(=O)NCc3ccco3)ccc2Sc2ccccc21	3.3µM	2.6µM	2.6µM	4.6µM	?	5.8µM
CCOc1ccccc1C(=O)N[C@H](C(=O)OCc1csc(CC(=O)Nc2ccc(C)cc2)n1)C(C)C	18µM	?	-	15µM	-	?
Nc1cc(C(F)(F)F)ccc1NCCc1ccccn1	-	-	-	-	-	-
COc1ccccc1NC(c1cccnc1)c1ccc2cccnc2c1O (centres undefined)	?	-	-	?	?	?
COCCn1c(=NC(=O)CSCC(=O)NC2CCCCC2)sc2cc(OC)ccc21	23.1µM	-	?	20.6µM	2.91µM	-
CCOC(=O)C1=C(Nc2ccccc2)CC(C)(O)C(C(=O)OCC)C1c1ccc(Cl)cc1 (centres undefined)	?	-	?	?	21µM	-
CC1CCCC(NC(=O)COC(=O)c2ccc(N(C)C)cc2)C1C (centres undefined)	?	-	-	-	?	-
CSc1ncnc2c1ncn2CCCN1CCN(c2ncccn2)CC1	-	-	-	?	-	-
CCOC(=O)C1CCN(S(=O)(=O)c2ccc3c4c2CC(=O)N4CC(C)S3)CC1 (centres undefined)	21µM	-	-	?	-	-
COc1ccc(C(=O)NC(=S)NNC(=O)c2cnccn2)cc1OC	?	-	?	?	?	-
Cc1ccc(C)c(S(=O)(=O)c2nnn3c2nc(N2CCCCC2)c2sccc23)c1	?	.	-	?	?	.
CCOc1ccc(NC(=O)c2ccc3c(=O)n4nc(Nc5ccccc5C)sc4nc3c2)cc1	?	.	-	6.5µM	-	.
